PINK1 modulator = PINK1 expression modulation; PINK1 immunofluorescence, high-content cytometry, 24 h; Potency, µM (top dose mostly 76.6 µM), inactives show at the top dose activation (PINK1 increase), most hits filed as activators; 410,000 compounds, 0.2% hits; AID 624263; active means well fitted activation curve with a large enough effect; inconclusive means small, poorly fitted or top-dose-only effect; cell line not stated here; further: % of control where 0% means no effect; nearly all actives have a fitted effect of over 65% in size
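PINK1 protein level read as immunofluorescence by microplate cytometer in a fixed, stained stable cell line after 24 h exposure to five compound concentrations, with CCCP as control.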
MCF10A rereplic = induces DNA re-replication in MCF 10a normal breast cells | 350,000 compounds, 2.9% hits | Potency, µM (series often up to 46.1 µM), for the others: at the highest dose activity, positive = re-replication, actives largely listed as activators | AID 624296 | MCF 10A DNA re-replication, Hoechst nuclear intensity, 48 h; further: % of control where 0% means no effect; nearly all actives have a fitted effect of over 50% in size
KB-3-1 cytotox = KB-3-1 parental cell cytotoxicity. AID 1347075. 400,000 compounds, 1.4% hits. Potency, µM (titrated, usually from 46.1 µM), actives largely listed as cytotoxic. KB-3-1 viability, CellTiter-Glo ATP luminescence, 72 h; further: on the % scale 0 is the no-effect control and ±100 the full control effect; nearly all actives have a fitted effect of over 60% in size
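Here the drug-naive KB-3-1 line serves as comparator for MDR sub-line selectivity; cells received compound titrations, 72 h at 37 °C, then CellTiter-Glo readout.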
SW480 rerep = DNA re-replication induction in SW480 cells; AID 624297; 340,000 compounds, 1.8% hits; SW480 DNA re-replication, Hoechst DNA content imaging, 48 h; Potency, µM (doses to about 46.1 µM), inactives show at the top dose re-replication activation, usual class: activators; further: % of control where 0% means no effect; nearly all actives have a fitted effect of over 55% in size
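Image-based read-out: total Hoechst fluorescence of nuclei (405 nm excitation, 500-530 nm emission), with hits raising the fraction of high-intensity nuclei. SW480 colon cells incubated 48 hr with compounds at 37 C.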
KB-V1 MDR tox = KB-V1 MDR subline cytotoxicity | KB-V1 MDR cells viability, CellTiter-Glo, 72 h | Potency, µM (titrated, usually from 46.1 µM), actives largely listed as cytotoxic | 400,000 compounds, 3.4% hits | AID 1347076; further: on the % scale 0 is the no-effect control and ±100 the full control effect; nearly all actives have a fitted effect of over 60% in size
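Cytotoxicity toward P-gp-expressing KB-V1 cells was determined as loss of CellTiter-Glo luminescence after 72 h at 37 degrees C. Compounds were tested in quantitative HTS format across a concentration range, with curves fitted to normalized data.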
* marks the source's active call; other numbers are inactive results; [ ] = dose if it differs, or a comment. This is a sample that favours compounds with a hit; in the whole collection about 6.7% have one here. Unless noted, the call rests on the fitted dose curve; in most records, active means well fitted curve in the direction sought with a large enough effect; inconclusive means small, poorly fitted or top-dose-only effect, or another doubt; inactive means no such curve, though single readings can be large; an effect the other way counts as inactive or inconclusive. Potency means the concentration at half of the fitted maximal effect.

COc1ccc2cc(-c3ccccc3)ncc2c1 was read as PINK1 modulator 1%, MCF10A rereplic -34%, KB-3-1 cytotox inactive, SW480 rerep 4% and KB-V1 MDR tox inactive.
Screening COC(=O)c1cc2c(n1S(=O)(=O)c1ccc(C)cc1)C(=O)C(=O)c1[nH]cc(C(=O)OCc3ccccc3)c1-2 returned PINK1 modulator -6%, MCF10A rereplic 8%, KB-3-1 cytotox 3.3µM*, SW480 rerep inconclusive and KB-V1 MDR tox 7.3µM*.
For CC(C)NC(=S)N1CCN(S(=O)(=O)c2cccc(C(F)(F)F)c2)CC1 the results were PINK1 modulator 0%, MCF10A rereplic 1%, KB-3-1 cytotox inactive, SW480 rerep -8% and KB-V1 MDR tox inactive.
CCC(c1nnnn1C(C)(C)C)N(Cc1ccco1)Cc1cc2cccc(C)c2[nH]c1=O (configuration not stated) was read as PINK1 modulator -2%, MCF10A rereplic 9%, KB-3-1 cytotox inactive, SW480 rerep 2% and KB-V1 MDR tox 23µM*.
For COc1cc([N+](=O)[O-])ccc1N/C=C/C(=O)c1cccs1 the results were PINK1 modulator 0%[38.3 µM], MCF10A rereplic 23%, KB-3-1 cytotox 5.2µM*, SW480 rerep -2% and KB-V1 MDR tox 3.3µM*.
For CC(/C=N/n1c(-c2ccccn2)n[nH]c1=S)=C\c1ccccc1 the results were PINK1 modulator 2%, MCF10A rereplic 8%, KB-3-1 cytotox inconclusive, SW480 rerep -3% and KB-V1 MDR tox inactive.
CN(C)C(=O)c1ccc2c(c1[N+](=O)[O-])C(=O)c1ccccc1C2=O was read as PINK1 modulator 1%, MCF10A rereplic inconclusive, KB-3-1 cytotox inactive and KB-V1 MDR tox inconclusive.
O=C(Cc1ccc(-c2ccccc2)cc1)Nc1ccccn1 was read as PINK1 modulator 2%, MCF10A rereplic inconclusive, KB-3-1 cytotox inactive, SW480 rerep -5% and KB-V1 MDR tox inconclusive.
Screening Cc1c(Cl)c([N+](=O)[O-])nn1CCCC(=O)Nc1cccc(Cl)c1Cl returned PINK1 modulator -1%, MCF10A rereplic 2%, KB-3-1 cytotox inactive, SW480 rerep -7% and KB-V1 MDR tox 16µM*.
Screening N#Cc1nc(/C=C/c2ccccc2)oc1NCCCN1CCOCC1 returned PINK1 modulator -1%, MCF10A rereplic 23µM*, KB-3-1 cytotox inactive, SW480 rerep inconclusive and KB-V1 MDR tox inconclusive.
COC(=O)[C@H](Cc1c[nH]c2ccccc12)NCc1cccc(B(O)O)c1 was read as PINK1 modulator -1%, MCF10A rereplic -8%, KB-3-1 cytotox inactive, SW480 rerep 4.6µM* and KB-V1 MDR tox inactive.
`CN(/N=C\c1ccc(O)c(O)c1)c1nc(-c2ccccc2)cc(-c2ccccc2)n1` gave PINK1 modulator -4%, MCF10A rereplic inconclusive, KB-3-1 cytotox inactive, SW480 rerep 18µM* and KB-V1 MDR tox inconclusive.
CC1=NN(c2nc3ccccc3[nH]2)C(=O)/C1=C/N(C)C was read as PINK1 modulator -1%, MCF10A rereplic 2%, KB-3-1 cytotox 5.8µM*, SW480 rerep 3% and KB-V1 MDR tox inconclusive.
`CCCCc1ccc(NC(=O)Cn2nnc3sc4c(c3c2=O)CCC(C)C4)cc1` (configuration not stated) gave PINK1 modulator 1%, KB-3-1 cytotox inactive and KB-V1 MDR tox inactive.
Screening Cc1cccc2sc(NC(=O)c3ccc(Cl)s3)nc12 returned PINK1 modulator 6%, MCF10A rereplic 16µM*, KB-3-1 cytotox inactive, SW480 rerep -3% and KB-V1 MDR tox inactive.
O=C(CCl)N(c1ccccc1)C1CCS(=O)(=O)C1 (configuration not stated) was read as PINK1 modulator -2%, MCF10A rereplic inconclusive, KB-3-1 cytotox inactive, SW480 rerep 16µM* and KB-V1 MDR tox inconclusive.
O=C(CN1C(=O)CC(c2ccco2)Sc2ccccc21)Nc1ccc(OC(F)(F)F)cc1 (configuration not stated) was read as PINK1 modulator 4%, KB-3-1 cytotox inactive and KB-V1 MDR tox inactive.
`Cc1nn(Cc2ccccc2)c(C)c1NC(=O)c1ccc([N+](=O)[O-])cc1[N+](=O)[O-]` gave PINK1 modulator 3%, MCF10A rereplic -41%, KB-3-1 cytotox inactive, SW480 rerep 16µM* and KB-V1 MDR tox inconclusive.
For COc1cc(C(=O)N/N=C/c2sccc2C)cc(OC)c1OC the results were PINK1 modulator 8%, MCF10A rereplic inconclusive, KB-3-1 cytotox 0.65µM*, SW480 rerep 1.2µM* and KB-V1 MDR tox inconclusive.
Screening Cc1nn(-c2ccccc2)c(C)c1C(=O)Nc1nnc(-c2ccco2)o1 returned PINK1 modulator 2%, MCF10A rereplic 10%, KB-3-1 cytotox inconclusive, SW480 rerep inconclusive and KB-V1 MDR tox 5.8µM*.
For Cc1ccc(NC(=O)c2cc(N3C(=O)CCC3=O)ccc2N2CCOCC2)cc1 the results were PINK1 modulator 2%, MCF10A rereplic -2%, KB-3-1 cytotox inactive, SW480 rerep -1% and KB-V1 MDR tox inactive.
`CCOC(=O)c1cc(-c2ccc(C)cc2)n(CCC(=O)N2CCN(c3ccccn3)CC2)c1C` gave PINK1 modulator 8%, MCF10A rereplic inconclusive, KB-3-1 cytotox inconclusive, SW480 rerep 4% and KB-V1 MDR tox 1.2µM*.
O=C(COC(=O)Cc1ccc(Br)cc1)NCc1ccccc1 was read as PINK1 modulator 1%, KB-3-1 cytotox inactive and KB-V1 MDR tox inactive.
CCOc1ccc(N2CC(NC(=O)c3ccc(Cl)cc3)CC2=O)cc1 (configuration not stated) was read as PINK1 modulator 1%.
`CCc1nnc(NC(=O)C2CCN(c3cnccn3)CC2)s1` gave PINK1 modulator 3%[38.3 µM], MCF10A rereplic 2%, KB-3-1 cytotox inactive, SW480 rerep -24% and KB-V1 MDR tox inactive.
For COc1cccc(C(=O)Nc2cccc(-c3cn4ccsc4n3)c2)c1OC the results were PINK1 modulator 3%.
For COc1ccc(-c2cn[nH]c2-c2ccc(OCc3ccc([N+](=O)[O-])cc3)cc2O)cc1OC the results were PINK1 modulator -1%, MCF10A rereplic -1%, KB-3-1 cytotox inconclusive, SW480 rerep 4% and KB-V1 MDR tox 4.1µM*.
Screening CCc1nn(CCCC(=O)NCc2ccc(OC(C)C)cc2)c(=O)c2cc3occc3n12 returned PINK1 modulator 0%, MCF10A rereplic inconclusive, KB-3-1 cytotox 7.3µM*, SW480 rerep inconclusive and KB-V1 MDR tox inconclusive.
`Cc1ccc(C2(C)NC(=O)N(CC(=O)NNC(=O)c3ccccc3F)C2=O)cc1` (configuration not stated) gave PINK1 modulator -3%, MCF10A rereplic 3%, KB-3-1 cytotox inactive, SW480 rerep 2% and KB-V1 MDR tox inactive.
For FC(F)(F)c1cc(-c2ccco2)nc(NCCc2ccccc2)n1 the results were PINK1 modulator 19%, MCF10A rereplic 18µM*, KB-3-1 cytotox inactive, SW480 rerep inconclusive and KB-V1 MDR tox inactive.

Screening results: PubChem, National Center for Advancing Translational Sciences (NCATS)
